In PubChem BioAssay AID1117319 (Southern Research Institute, 2015):
Several values for one entry are separate records, joined by “and”; a condition that tells them apart may be missing. Identical values can stand only once. About 1,500 (0.58%) of roughly 260,000 compounds were called active. Inconclusive results (about 5%) are left out.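 The calls were made as follows: active = inhibition above a set limit at one or more doses, reproduced on every date tested; inconclusive = results disagree between test dates, or hit never tested in dose response; inactive = the rest.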 A selection follows. Results with a measured potency or affinity are listed apart.

Molecular target: Virion infectivity factor (Human immunodeficiency virus type 1 group M subtype B (isolate BH10)) + Virion infectivity factor (Human immunodeficiency virus type 1 group M subtype B (isolate BRU/LAI)) + Virion infectivity factor (Human immunodeficiency virus type 1 group M subtype B (isolate PCV12)) + Virion infectivity factor (Human immunodeficiency virus type 1 group M subtype B (isolate HXB2)) + DNA dC->dU-editing enzyme APOBEC-3G (Homo sapiens) (UniProt P69720+P69721+P69722+P69723+Q9HC16)
Assay: HIV-1 Vif–A3G interaction blockers – biochemical, TR-FRET, GST-Vif 1-94, biotin-A3G peptide, dose response retest, primary screen (AID 1117319);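 also: Vif residues 1-94 fused to GST binding biotinylated APOBEC3G peptide 110-148; 0% = full assay without inhibitor and 100% = GST in place of GST-Vif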
Conditions: TR-FRET GST-Vif / biotin-A3G peptide binding; hits give high values

Compound | inhibition
NS(=O)(=O)c1ccc(NC(=O)C2CCCN(S(=O)(=O)c3ccc(F)cc3)C2)cc1 (stereo not drawn) | -11.9% (inactive)
COc1cccc(N(CC(=O)NCc2cccnc2)S(C)(=O)=O)c1 | -2.81% (inactive)
Cc1ccc(N(CC(=O)NCc2cccnc2)S(C)(=O)=O)cc1C | -4.47% (inactive)
O=C(Nc1ccccc1N1CCOCC1)c1ccc(Br)o1 | 7.09% (inactive)
CN1CCN(c2ccccc2NC(=O)c2ccc(Br)o2)CC1 | 0.41% (inactive)
O=C(O)c1cc(-c2ccc(N3CCOCC3)cc2)nn1-c1ccc(F)cc1 | 18.4% (inactive)
Cn1cnc(S(=O)(=O)N2CCc3ccccc32)c1 | 3.79% (inactive)
c1cc2c3c(cccc3c1)NC1(CCCC1)N2 | 2.08% (inactive)
c1cc2c3c(cccc3c1)NC1(CCCCC1)N2 | 10.4% (inactive)
Cc1cc(=O)[nH]c(SCCCOc2ccc3c(c2)CCC3)n1 | -0.15% (inactive)
CCn1c(SCC(=O)NC(=O)NCc2ccco2)nnc1-c1cccs1 | -5.61% (inactive)
Cn1c(SCC(=O)NCc2ccco2)nnc1-c1cccs1 | -8.22% (inactive)
CCn1nnnc1SCC(=O)NCc1ccco1 | 21.2% (inactive)
CC(C)n1nnnc1SCC(=O)NCc1ccco1 | 20% (inactive)
Clc1ccccc1Cc1noc(CN2CCCCC2c2ccccn2)n1 (stereo not drawn) | 2.88% (inactive)
COc1cccc(OCc2nnc(SCC(=O)N3c4ccccc4Sc4ccc(Cl)cc43)o2)c1 | 8.84% (inactive)
O=C(CN(C(=O)Cn1nnc(-c2ccc(F)cc2)n1)c1cnc2ccccc2c1)NCC1CCCO1 (stereo not drawn) | -11.4% (inactive)
Cc1cc(=O)n2[nH]c(-c3sccc3-n3c(C)ccc3C)cc2n1 | -3.07% (inactive)
Cc1cc(C)n2nc(-c3ccsc3-n3c(C)ccc3C)cc2n1 | 16.4% (inactive)
O=C(c1ccccc1)c1n[nH]c(-c2ccccc2)cc1=O | 0.47% (inactive)
CCOC(=O)N1CCC(NC(=O)c2cnn3cccnc23)CC1 | -2.64% (inactive)
O=C(CCSCCC(=O)Nc1c(F)c(F)c(F)c(F)c1F)Nc1c(F)c(F)c(F)c(F)c1F | -9.21% (inactive)
O=C(O)CCCC(=O)Nc1c(F)c(F)c(F)c(F)c1F | 3.4% (inactive)
CN(C)c1nc(NNC(=O)c2ccccc2)nc(N(C)C)n1 | -5.34% (inactive)

Compound | inhibition
C=CCn1c(SCC(=O)Nc2cc(C)on2)nc2sc(C)c(C)c2c1=O | -2.76% (inactive)
C=CCn1c(SCC(=O)c2cccs2)nc2sc(C)c(C)c2c1=O | -46.6% (inactive)
CCN(CC(=O)Nc1c(F)cccc1F)C(=O)c1ccc2c(c1)S(=O)(=O)N=C1CCCCCN12 | -6.51% (inactive)
O=C(/C=C/c1ccc(O)c(O)c1)c1ccccc1O | 13.2% (inactive)
COc1cc(/C=C/C(=O)OCC(=O)NCC2CCCCC2)ccc1O | -4.25% (inactive)
O=C(CCOc1ccccc1)Nc1ccc([N+](=O)[O-])cc1 | 5.33% (inactive)
CCOc1ccc(NC(=O)CN(C)C(=O)c2cc(-c3ccco3)nc3ccccc23)cc1OCC | -2.81% (inactive)
COc1ccc(NC(=O)CN(C)C(=O)c2cc(-c3ccc(Cl)cc3)nc3ccccc23)cc1 | 2.66% (inactive)
Cc1ccc(NC(=O)c2cc(-c3ccco3)nc3ccccc23)cc1S(=O)(=O)N1CCOCC1 | 32.6% (inactive)
Cc1ccc(NC(=O)CN(C)C(=O)c2cc(-c3ccco3)nc3ccccc23)cc1 | 55.7% (inactive)
COc1cccc(NC(=O)CN(C)C(=O)c2cc(-c3ccco3)nc3ccccc23)c1 | 23.7% (inactive)
CN(CC(=O)Nc1cccc(F)c1)C(=O)c1cc(-c2ccccc2)nc2ccccc12 | -4.43% (inactive)
COc1ccc(NC(=O)c2cc(C)nc3ccccc23)cc1S(=O)(=O)N1CCOCC1 | -2.24% (inactive)
COc1ccc(NC(=O)CN(C)C(=O)c2cc(-c3ccc(OC)cc3)nc3ccccc23)cc1 | -5.94% (inactive)
CC(=O)c1cccc(N/C=C\c2nnnn2-c2ccc(F)cc2)c1 | -15.5% (inactive)
CCOC(=O)c1ccc(-c2c(C)cc3oc(=O)cc(-c4ccccc4)c3c2C)cc1 | -7.8% (inactive)
CN(C)c1ccc(C=O)c(Oc2ccccc2)c1 | -6.28% (inactive)
CC1=NN(c2cccc(F)c2)C(=O)/C1=C/c1ccc(N(C)C)cc1 | 7.52% (inactive)
CN(C)c1ccc(C=c2c3ccccc3n3c2c2c([n+]3C)CCCC2)cc1 | 26.6% (inactive)
COc1ccc(C(=O)c2ccc(N(C)C)cc2)c2ccccc12 | -5.09% (inactive)
CCN(CC)CC(O)Cn1c(C)c(-c2ccccc2)c2cc([N+](=O)[O-])ccc21 (stereo not drawn) | -3.66% (inactive)
O=[N+]([O-])c1ccc2c(c1)c(-c1ccccc1)nc1nncn12 | 1.68% (inactive)
Cc1cccc(C)c1NC(=O)C1CCCN(CCCc2ccccc2)C1 (stereo not drawn) | 3.24% (inactive)
COC(=O)c1ccc(CNC(=O)c2ccc(NS(=O)(=O)c3ccc4[nH]c(=O)[nH]c4c3)cc2)cc1 | -7.35% (inactive)

Compound | inhibition
CCOc1ccc(NC(=O)/C(C=Nc2ccccc2)=C(\C)O)cc1 | -3.41% (inactive)
CCCc1nc(SCC(=O)N2CCCC2)c2ccccc2n1 | -0.12% (inactive)
CC(C)(C)OC(=O)N(CCc1ccccc1)Cc1ccccc1OCc1cccc(NC(=O)C2CCCC2)c1 | 1.13% (inactive)
CN(C)CCCNC(=O)C[C@H]1C[C@H](C(=O)N2CCCCC2)[C@@]2(CCc3ccccc3)c3[nH]c4ccc(Cl)cc4c3CCN2C1=O | 3.82% (inactive)
O=C1CC(c2ccco2)CC(O)=C1C=Nc1ccccc1-c1ccccc1 (stereo not drawn) | 18.4% (inactive)
CCc1ccc(N=CC2=C(O)CC(c3ccco3)CC2=O)cc1 (stereo not drawn) | -1.68% (inactive)
O=C1CC(c2ccco2)CC(O)=C1C=NCCN1CCNCC1 (stereo not drawn) | 31.7% (inactive)
Cc1[nH]nc(N=CC2=C(O)CC(c3ccco3)CC2=O)c1-c1ccc(Cl)cc1 (stereo not drawn) | 8.53% (inactive)
Cc1ccc(N=CC2=C(O)CC(c3ccco3)CC2=O)cc1 (stereo not drawn) | 14.7% (inactive)
CC(C)C(=O)N1CCN(CCN=CC2=C(O)CC(c3ccco3)CC2=O)CC1 (stereo not drawn) | -5.81% (inactive) and 11.7% (inactive)
O=C1CC(c2ccccc2)CC(O)=C1C=Nc1ccccc1Cl (stereo not drawn) | -5.59% (inactive)
O=C1CC(c2ccco2)CC(O)=C1C=NCCN1CCN(C(=O)Nc2ccc(Cl)cc2)CC1 (stereo not drawn) | -5.15% (inactive)
COc1cccc(NC(=O)CC(C)=O)c1 | 3.45% (inactive)
CCNc1nc(NC(C)(C)C)nc(SCC(N)=O)n1 | -9.57% (inactive)
O=C(CN(Cc1cccs1)C(=O)CSc1nnc(COc2ccccc2)o1)NC1CCCCC1 | 3.54% (inactive)
COc1ccc(C)cc1NC(=S)N1CCN(c2ncccn2)CC1 | 6.81% (inactive)
CC1CCN(S(=O)(=O)c2ccc(C(C)C)cc2)CC1 | -4.55% (inactive)
Cc1cn([C@H]2C[C@H](O)[C@@H](CCC(=O)NCc3ccco3)O2)c(=O)[nH]c1=O | 3.31% (inactive)
Cc1cc(NC(=O)c2cc(-c3ccc(O)cc3)on2)no1 | -3.11% (inactive)
C=CCSc1nc2sc(C)c(C)c2c(=O)n1CC=C | -3.91% (inactive)
COc1ccc(N2C(=O)C3CCCN3C2c2cccs2)cc1 (stereo not drawn) | -1.1% (inactive)
O=C1C2CCCN2C(c2cccs2)N1c1ccc(Cl)cc1 (stereo not drawn) | -1.78% (inactive)
COc1cc(C2N(c3ccccn3)C(=O)C3CCCN32)cc(OC)c1OC (stereo not drawn) | -8.96% (inactive)
O=C1C2CCCN2C(c2ccccc2)N1c1ccc(Cl)cc1 (stereo not drawn) | 15.8% (inactive)

Compound | inhibition
O=C(CNC(=O)c1ccc(Br)o1)Nc1cccc(S(=O)(=O)N2CCOCC2)c1 | 1.25% (inactive)
CC1CCCCC1NC(=O)c1c(O)nc2ccccn2c1=O (stereo not drawn) | -12.1% (inactive)
COc1ccc(C(=O)Nc2ccc3c(c2)OCCO3)c(OC)c1 | 1.98% (inactive)
Cc1ccc(C(=O)n2ncn(C)c2=S)cc1 | -5.15% (inactive)
COC(=O)CN1C(=O)COc2ccc(S(=O)(=O)N3CCCCC3)cc21 | -2.76% (inactive)
Cc1cc(N)c2ccccc2n1 | 3.24% (inactive)
Nc1cccc2nc3ccccc3cc12 | 11.9% (inactive)
O=C(CN1CCC(C(=O)c2ccc3c(c2)OCCO3)CC1)Nc1ccccc1F | 2.56% (inactive)
COc1cccc(C2NC(=O)c3ccccc3O2)c1OC (stereo not drawn) | -1.95% (inactive)
Cc1cc(-c2nnc(CCC(=O)N(CC3CC3)CC3CCCO3)o2)no1 (stereo not drawn) | 0.72% (inactive)
Cc1ccc(-c2cc(C(=O)Nc3c(C)n(C)n(-c4ccccc4)c3=O)[nH]n2)c(O)c1 | 23.2% (inactive)
CC(=O)Nc1ccc(N2CCN(C(C)=O)CC2)cc1 | 24.9% (inactive)
CC(=O)N1CCN(c2ccc(NC(=O)c3ccc4c(c3)OCO4)cc2)CC1 | 18.3% (inactive)
O=C(c1ccccc1)N1CCN(c2ccc(NCc3ccc4c(c3)OCO4)cc2)CC1 | 21.7% (inactive)
CC(=O)N1CCN(c2ccc(NCc3cccc4ccccc34)cc2)CC1 | 28.3% (inactive)
Nc1c(C(=O)CSc2nccn2-c2ccc(Cl)cc2)c(=O)[nH]c(=O)n1C1CC1 | -3.47% (inactive)
CC1CCN(CCCCOc2cccc(Br)c2)CC1 | -0.02% (inactive)
COc1cccc(NC(=O)N(C)C[C@H]2OCc3cnnn3CCCC(=O)N([C@H](C)CO)C[C@@H]2C)c1 | -12.7% (inactive)
COc1ccc(Oc2cccc(Cl)c2CNC(=O)CSCC(=O)O)cc1 | 7.24% (inactive)
COc1ccc(NC(=O)Cc2c[nH]c3ccccc23)cc1S(=O)(=O)N1CCOCC1 | -3.49% (inactive)
Cc1c(NC(=O)C(C)N2C(=O)C3C4C=CC(C4)C3C2=O)c(=O)n(-c2ccccc2)n1C (stereo not drawn) | -0.22% (inactive)
